High-throughput results: PubChem BioAssay, National Center for Advancing Translational Sciences (NCATS)
Sampled rows, rich in hits. Any-hit rate of the full collection: about 5.2%.
Sfp PPTase inh – blocks B. subtilis Sfp PPTase activity | Biochemical Sfp PPTase activity, qHTS | Potency, µM, without a hit: largest response in the series, negative = inhibition, most hits filed as inhibitors | 310,000 tested, 3.5% active | AID 1490;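 further: the enzyme is Sfp with the accession as filed and its product quenches rhodamine fluorescence; potency means the concentration at half of the fitted maximal effect; 0% = enzyme reaction without inhibitor and -100% = no enzyme wells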
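Step 1, compound plus 15 nM Sfp-PPTase, 15 min, room temperature. Step 2, add rhodamine-CoA (5 uM) and BHQ-2-YbbR (12.5 uM). Step 3, read 525/598 nm fluorescence at 0 and 30 min.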
Tau fluor counter – counter-screen for tau fibril formation inhibitors; AID 1463; Potency, µM (highest dose often 57.7 µM), for inactives: at the highest dose activity change, negative = decrease; tau K18 P301L Alexa594 fluorescence, heparin fibrillization; 280,000 tested, 0.93% active; further: potency means the concentration at half of the fitted maximal effect; nearly all actives have a fitted effect of over 55% in size
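Human K18 P301L tau (15 uM unlabeled plus 0.24 uM Alexa 594-labeled, final) in 100 mM sodium acetate pH 7 was mixed with compound and 20 uM heparin and incubated 6 hr at 37 C.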
Tau FP inhib – inhibitors of human tau fibril formation. P10636. K18 P301L tau heparin fibrillization, Alexa594 FP, 6 h. Potency, µM (doses to about 57.7 µM), inactives show at the top dose activity, negative = inhibition, actives largely listed as inhibitors. 280,000 tested, 0.39% active; further: potency means the concentration at half of the fitted maximal effect; nearly all actives have a fitted effect of over 55% in size
Target sequence (P10636 561-689 P618L limits assumed): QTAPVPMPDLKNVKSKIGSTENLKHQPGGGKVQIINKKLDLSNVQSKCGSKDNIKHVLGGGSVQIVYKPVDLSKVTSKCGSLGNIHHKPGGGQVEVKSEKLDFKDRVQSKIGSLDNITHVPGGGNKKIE
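Human K18 P301L fragment (15 uM unlabeled plus 0.24 uM Alexa 594-labeled) in 100 mM sodium acetate pH 7 with compound, aggregation induced by 20 uM heparin for 6 hr at 37 C. ThT (30 uM) added for 1 hr, then Alexa 594 FP read.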
FBPA coupling cs – coupling enzyme interference in Giardia aldolase counter-screen | coupling enzyme system counterscreen, AmpLite Red fluorescence | activity change, negative = inhibition, % at 58.2 µM, hits read low | 290,000 tested, 0.67% active; in the data active means activity change below about -30%
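First, compound is pin-transferred into glyceraldehyde-3-phosphate coupling-enzyme reagent at 57.5 uM final and held 10 min at RT. Next, substrate, coupling system and AmpLite Red are added. After 20 min RT, fluorescence (525/598 nm) is read.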
Tau fibril ThT – blocks human tau fibril formation measured by thioflavin T; P10636; recombinant tau K18 P301L (four-repeat tau fragment), heparin-induced fibrillization, ThT fluorescence; Potency, µM (doses to about 57.4 µM), without a hit: top-dose activity, negative = inhibition, actives largely listed as inhibitors; 270,000 tested, 2.1% active; further: potency means the concentration at half of the fitted maximal effect; nearly all actives have a fitted effect of over 55% in size
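Tau K18 P301L fragment (15 uM unlabeled plus 0.24 uM Alexa 594-labeled) in 100 mM sodium acetate pH 7 with compound, fibrillization induced by 20 uM heparin for 6 hr at 37 C. Thioflavin T (30 uM) added, fluorescence read after 1 hr (ex 450, em 510 nm).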
The depositor's hits bear a star; ? = inconclusive; . = no result given; [ ] = another dose, or the depositor's remark. Unless noted, the call rests on the fitted dose curve; in most records, active means well fitted curve in the direction sought with a large enough effect; inconclusive means small, poorly fitted or top-dose-only effect, or another doubt; inactive means no such curve, though single readings can be large; an effect the other way counts as inactive or inconclusive. Unless noted, on the % scale 0 is the no-effect control and ±100 the full control effect.

SMILES	Sfp PPTase inh	Tau fluor counter	Tau FP inhib	FBPA coupling cs	Tau fibril ThT
Cc1ccsc1C1C=C(c2cccc(Br)c2)Nc2ncnn21 (stereo not drawn)	45µM*	-3%	-3%	0	-7%
COc1ccc(CN2C(=O)N(c3ccc(F)cc3)C(=O)C2CC(=O)Nc2cc(OC)cc(OC)c2)cc1 (stereo not drawn)	.	-25%	-5%	.	-9%
Clc1ss/c(=N\c2ccccn2)c1Cl	35µM*	-10%	-15%	-1	?
Cc1ccccc1OCCn1c(-c2ccc(Cl)cc2)nc2ccccc2c1=O	.	-16%	?	.	-18%
Cc1ccc(CN(C(=O)COc2ccc(C(C)C)cc2)C2CCS(=O)(=O)C2)o1 (stereo not drawn)	.	-16%	-14%	.	-6%
O=C(Nc1cccc(N=Cc2cc(Br)cc(Br)c2O)c1)c1ccco1	-8%	-22%	?	-7	14µM*
NS(=O)(=O)c1ccc(NC(=S)NC2CC2)cc1	10µM*	15%	3%	2	4%
COCCNc1ccc(-c2nc(-c3ccncc3)no2)cc1[N+](=O)[O-]	.	-2%	8%	.	5%
Cc1cc(C)nc(Nc2ccc(N3CCCC3)cc2)n1	79µM*	?	5%	-6	?
O=C(CNC(=O)c1ccccc1O)N/N=C/c1ccccn1	-12%	8%	-6%	-11	8%
CCOC(=O)c1sc(=S)n(C)c1NC(=O)c1ccccc1	14µM*	-5%	-6%	5	-9%
CC(C)c1ccc(C(=O)Nc2nnc(S(=O)(=O)N3CCCCC3)s2)cc1	21%	.	.	.	.
N=C1/C(=C\c2ccc(SCc3ccccc3)o2)C(=O)N=C2SC=NN12	5%	-19%	?	3	8.9µM*
CCC/C=C(\CCC)C(NC(=O)c1ccco1)c1ccc(C(=O)OC)cc1 (stereo not drawn)	14%	-11%	3%	0	-13%
CCn1cc2nc(SCc3ccccc3F)n(Cc3ccc(C)cc3)c(=O)c2n1	.	-19%	5%	.	-11%
Cc1cc(NC(=O)c2cc3cccc([N+](=O)[O-])c3[nH]2)ccc1F	-24%	25µM*[quencher]	?	-14	.
C#CCOCCOCCOCCNc1nc(N2CCN(C(=O)C(Cc3cc4ccccc4[nH]3)n3cc(C(N)Cc4ccc(O)cc4)nn3)CC2)nc(N2CCN(C(=O)C(Cc3cc4ccccc4[nH]3)n3cc(C(N)Cc4ccc(O)cc4)nn3)CC2)n1 (stereo not drawn)	?	-26%	?	2	?
C/C(CC(=O)Nc1ccc(N(C)C)cc1)=N\NC(=O)Cc1csc(N)n1	?	-4%	-4%	-32*	-4%
O=C1N/C(=C/c2ccc(N3CCOCC3)o2)C(=O)N1c1ccccc1	-91%	3%	-16%	-8	?
CC1CCCN(CCOCCOc2ccc(Br)cc2Cl)C1 (stereo not drawn)	-25%	-6%	0%	2	-7%
CCOC(=O)CN1NC2(CCCCCC2)NC1=S	50µM*	-10%	11%	3	-14%
O=C1NC(=S)/C(=C\c2ccc(-c3ccccc3Cl)o2)S1	50µM*	?	?	1	7.9µM*
CC1=C(C(=O)O)N2C(=O)C(NC(=O)C(N)c3ccc(O)cc3)C2SC1 (stereo not drawn)	-82%	?	?	-1	28µM*
O=C(O)c1ccc(/C=N\Nc2ccc(S(=O)(=O)N3CCOCC3)cc2[N+](=O)[O-])cc1	4%	-20%	3%	18	?
O=C1CCN(CCc2ccccc2)CCN1CCSc1ccccc1	-1%	.	.	0	.
SMILES	Sfp PPTase inh	Tau fluor counter	Tau FP inhib	FBPA coupling cs	Tau fibril ThT
C=CCN1C(c2cccc(C(F)(F)F)c2)=CS/C1=C(/C#N)c1nnc(N2CCOCC2)n1-c1ccccc1	-29%	-15%	2%	-2	?
O=C(O)c1ncsc1-c1ccccc1	25µM*	-3%	-12%	0	-20%
Cc1ccc2[nH]c(=O)c(C(c3nnnn3Cc3ccccc3)N3CCc4ccccc43)cc2c1 (stereo not drawn)	20µM*	?	?	-33*	20µM*
N#C/C(=C1/C(=O)Nc2ccc(Br)cc21)c1ccccn1	19%	-21%	?	-1	28µM*
CCOc1cc(CN2CCCCC2)ccc1OC	7%	9%	2%	-1	3%
CC(=O)N1[C@H](C)C=C[C@]1(Cc1ccccc1)C(=O)NCc1cc(F)cc(C(F)(F)F)c1	6%	-11%	3%	-1	-4%
